Source: PubChem BioAssay (NCI)
Compounds without any hit were thinned out: in the full panel of roughly 83,000, 20% have a hit.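 96-well plates, one dose, 48 hours. Percent growth reported; active if below 10.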 The source made the active and inactive calls.

Test system: OVCAR-3 ovarian
Assay: NCI-60 one-dose screen, 48 h (100 = growth as untreated, 0 = no growth, -100 = all killed)
Details: 10 µM

| SMILES | growth |
| --- | --- |
| CN1CCN(c2ccc(Nc3nc(NCCCNC(=O)c4ccc(Cl)cc4)c4sccc4n3)cc2)CC1 | 109% (inactive) |
| CCCCCCCCCCCCCCCCCCCC(=O)NCCc1c[nH]c2ccc(O)cc12 | 87.4% (inactive) |
| COc1ccc2[nH]c(O)c(N=NC(=O)COc3ccc(NC(=O)Nc4ccc(Cl)cc4)cc3)c2c1 | -30.6% (active) |
| CCCCCCCCCCCCCCCCCCCC(=O)NCCc1c[nH]c2ccc(OC(=O)NOCCOCCOCCOCCOCCOCCOCCOCCOCCOCCOCCOCCOCCOCCOCCOCCOCCOCCOCCOCCOCCOCCOC)cc12 | 11.8% (inactive) |
| CC1(C)CC[C@]2(C(=O)N3CCOCC3)CC[C@]3(C)C(=CC[C@@H]4[C@@]5(C)CC[C@H](NCO)C(C)(C)[C@@H]5CC[C@]43C)[C@H]2C1 | -82.7% (active) |
| Cc1ccc(-c2cc(C(=O)N=Nc3c(O)[nH]c4ccc(Br)cc34)c3ccccc3n2)cc1 | 79.2% (inactive) |
| CCC(C)S(=O)(=O)c1oc(-c2ccc(C)cc2)nc1S(=O)(=O)c1ccccc1 (stereo unspecified) | -81.1% (active) |
| CCCCCc1ccc(S(=O)(=O)Nc2cc(-c3csc(N(C)C(C)=O)n3)ccc2N2CCN(C)CC2)cc1 | 60.2% (inactive) |
| C/C(=C\CC/C=C(\C)CC/C=C(\C)CC[C@@H](O)C(C)(C)O)CC/C=C(\C)CC[C@@H](O)C(C)(C)O | 42.6% (inactive) |
| CC(C)C(=O)Nc1ccc(C(=O)NC(=S)Nc2ccc(C(=O)O)cc2)cc1 | 91.1% (inactive) |
| CN1CCN(c2ccc(Nc3nc(N4CCN(S(=O)(=O)c5ccc(F)cc5)CC4)c4sccc4n3)cc2)CC1 | -79% (active) |
| COc1ccc(CCN2C(=O)/C(=C/c3csc(C#N)n3)SC2=S)cc1 | -39% (active) |
| O=C(NO)c1ccc(Cn2ccc3c(Nc4ccccc4)ncnc32)cc1 | 19.7% (inactive) |
| CC(=O)Nc1nc(-c2ccc(N3CCN(C)CC3)c(NS(=O)(=O)c3cccc4c(N(C)C)cccc34)c2)cs1 | 78.9% (inactive) |
| COC[C@@H](CC(C)C)N=C1NC(=O)/C(=C/c2ccc3ncsc3c2)N1 | -38.4% (active) |
| O=C(NC(=S)N1CCN(c2ncnc3c2cnn3-c2ccccc2)CC1)c1ccc(Cl)cc1 | 48.1% (inactive) |
